# About 79,000 compounds went through this panel and 15% of them were active in at least one assay; those are over-represented in the sample as a whole. A number with no mark means an inactive call. Active and inactive are the calls of the source. Rule as the data show it: active = growth inhibition above about 70%; inactive = the rest.
# Test: NCI Yeast Anticancer Drug Screen. Data for the rad50 strain (AID 155);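 also: 0% = growth of vehicle-only cultures of the same strain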
# Details: S. cerevisiae rad50 strain growth inhibition; at 50.0 µM; active compounds read high
# Method in brief: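 Vehicle-treated cultures provide the reference for the growth inhibition reported for compound-exposed, repair-deficient yeast.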
row,Compound,growth inhibition
1,O=C1CSC(c2cccc(O)c2)N1c1nncs1 (stereo not given),6.75%
2,CCCCCCCCCC1CC(=O)OC23CCCC(=O)C12O3 (stereo not given),-10.8%
3,CC(C)NCC(O)COc1c2ccccc2nc2ccccc12 (stereo not given),-8.65%
4,CCCOc1ccc(C(=O)C(C(c2ccccc2)N2CCOCC2)N2CCOCC2)cc1 (stereo not given),-71.2%
5,O=S(=O)(OI(O)CC(F)(F)F)C(F)(F)F,30.5%
6,Nc1ncnc2c1ncn2C1CCC(CP(=O)(O)O)C1 (stereo not given),-6.85%
7,O=C(CC(C(=O)c1cccs1)c1cccs1)c1ccsc1 (stereo not given),-4.2%
8,O=C(C[n+]1ccccc1CCCO)c1ccc(F)cc1,3.55%
9,CCOC(=O)NCC(C)(C)N(C(=O)OCC)c1ccccc1,-24.1%
10,O=C(/C=C/c1cccc2ccccc12)c1ccccc1Cl,52.9%
11,O=C1NC(=O)C(Cc2ccco2)N1 (stereo not given),10.8%
12,N=C1N=Nc2nc(C(C(=O)c3cccc(O)c3)c3nc4n(c3O)C(=N)N=N4)c(O)n21 (stereo not given),18.8%
13,CCOC(=O)\C(C#N)=C/C=C(C)/C(C)=C/Nc1ccc([N+](=O)[O-])cc1[N+](=O)[O-],10.9%
14,C[C@]1(CO)CCC[C@@]2(C)C1CC[C@H]1CC3C[C@]12CC[C@]3(C)O (stereo not given in full),47.2%
15,CC(=O)Nc1c(Cl)cccc1[N+](=O)[O-],-25.1%
16,CCOC(=O)C1C/C(C)=C(/C)SCCCS1 (stereo not given),18.8%
17,NC(=O)c1cc(Cl)ccc1O,14.5%
18,O=c1[nH]c(NCc2ccc(Cl)cc2)nc2nc[nH]c12,0.85%
19,COc1ccc(C(O)C2CCCN(C)S2(=O)=O)cc1 (stereo not given),13.4%
20,Clc1ccc([I+]c2ccc(Cl)cc2)cc1,96.2% (active)

row,Compound,growth inhibition
1,CCCCCCCCCCCCCCCc1c(NC(C)(CC(C)(C)O)[P+](=O)O)c(=O)n(C)n1C (stereo not given),-52.2%
2,CC(C)Nc1ncnc2c1cnn2-c1ccccc1,-5.9%
3,CC(C)(C)c1cc(CCC(=O)Nc2ccc(Cl)cc2)[nH]c(=S)n1,1.85%
4,COC(=O)c1c2c(cc3c1CC1(C3)Cc3ccc4c(c3C1=O)CCC4)CCC2 (stereo not given),12.5%
5,O=Cc1ccccc1CCn1c(=O)c2cc3c(=O)n(CCc4ccccc4C=O)c(=O)c3cc2c1=O,33.7%
6,NC(N)=N/N=C(\c1ccc(Cl)cc1)C1CC1,2.7%
7,Cc1ccc(CSCc2c(CSCc3ccc(C)cc3)c(CSCc3ccc(C)cc3)c(CSCc3ccc(C)cc3)c(CSCc3ccc(C)cc3)c2CSCc2ccc(C)cc2)cc1,-6%
8,NC(C(=O)O)c1ccccc1 (stereo not given),-0.85%
9,[Mn+2].[Mn+2].c1ccc2c(c1)-c1nc-2nc2[n-]c(nc3nc(nc4[n-]c(n1)c1ccccc41)-c1ccccc1-3)c1cc3c4nc5nc(nc6[n-]c(nc7nc(nc([n-]4)c3cc21)-c1ccccc1-7)c1ccccc61)-c1ccccc1-5,15.4%
10,Cn1c(=O)c2c(nc(C[N+]3([O-])CCOCC3)n2C)n(C)c1=O,-4.75%
11,O=C(c1ccccc1)c1ccncc1,28.2%
12,CCOC(=O)c1[nH]cnc1N,-17.1%
13,COc1ccccc1C(=O)NO,-14.1%
14,CCCC1OCC(O)C(C(O)C(=O)CN(Cc2ccccc2)Cc2ccccc2)O1 (stereo not given),0.1%
15,CCOC(=O)c1c(N)[nH]c(SSc2[nH]c(N)c(C(=O)OCC)c2C(=O)OCC)c1C(=O)OCC,25.6%
16,O=C(O)Cc1cccc2c(=O)cc(Cc3ccccc3)oc12,-13.8%
17,COc1cc([N+](=O)[O-])ccc1C(=O)NC(CCC(=O)O)C(=O)O (stereo not given),-12.6%
18,CCCCCOc1ccc2ccccc2c1,-23.5%
19,OCC(O)CNc1ncnc2ccccc12 (stereo not given),-1.65%
20,Oc1cc(N2CCCC2)ccc1/C=N/N1C(=S)N(c2ccccc2)C(=Nc2ccccc2)C1=Nc1ccccc1,-23.1%
